Measurements as given in PubChem BioAssay (EPA / NIEHS).
Activity calls are given as the source filed them. How the source made its calls: active means hit-call score of the fitted dose curve at least 0.9, where 1 is the maximum; inactive means score below 0.9.

Experiments:
Conditions in all cases: primary human HUVEC with PBMC; actives raise or lower the signal
[1] = read-out: Interleukin-1 alpha (IL1a), IL1A (gene 3552); assay: BSK_LPS_IL1a: BioMAP Diversity Plus: LPS Assay for Interleukin-1 alpha (IL1a) Biomarker Activity (AID 2283080)
Outline: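 Readout is IL-1a level by ELISA, 24 h post-dose, fitted as gain or loss relative to DMSO. System: LPS-activated human primary co-culture of vascular endothelium and peripheral blood mononuclear cells, with parallel SRB total-protein cytotoxicity.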

[2] = read-out: Monocyte Chemoattractant Protein-1 (MCP1), CCL2 (gene 6347); assay: BSK_LPS_MCP1: BioMAP Diversity Plus: LPS Assay for Monocyte Chemoattractant Protein-1 (MCP1) Biomarker Activity (AID 2283081);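 on AC50: secreted MCP-1 protein quantified by ELISA in culture supernatant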
Outline: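 Secreted MCP-1 read by ELISA at 24 h post-dosing in an LPS-activated co-culture of endothelial cells with peripheral blood mononuclear cells. Fits run in both directions, DMSO as baseline; parallel SRB staining tracks overt cytotoxicity.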

[3] = BSK_LPS_PGE2: BioMAP Diversity Plus: LPS Assay for Prostaglandin E2 (PGE2) Biomarker Activity (AID 2283082);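 on AC50: secreted prostaglandin E2 measured by ELISA in LPS-stimulated co-culture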
Outline: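 HUVEC plus human PBMC co-culture stimulated with LPS; secreted PGE2 quantified by ELISA 24 h after chemical dosing. Activity fitted bidirectionally against DMSO baseline; parallel SRB staining (0.1% SRB after 10% TCA fixation, 560 nm) flags overt cytotoxicity.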

[4] = read-out: Macrophage colony-stimulating factor (MCSF), CSF1 (gene 1435); assay: BSK_LPS_MCSF: BioMAP Diversity Plus: LPS Assay for Macrophage colony-stimulating factor (MCSF) Biomarker Activity (AID 2283083)
Outline: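 Bidirectional fitting against DMSO was applied to M-CSF levels read by ELISA at 24 h post-dose. The system pairs human umbilical vein endothelium with peripheral blood mononuclear cells; parallel SRB staining tracked cytotoxicity.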

[5] = read-out: Tissue Factor, F3 (gene 2152); assay: BSK_LPS_TissueFactor: BioMAP Diversity Plus: LPS Assay for Tissue Factor Biomarker Activity (AID 2283084)
Outline: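 Compound was added to an endothelial cell/PBMC co-culture, and after 24 h tissue factor (CD142) was read by ELISA. Gain or loss of signal was fitted against a DMSO baseline, and parallel SRB staining (560 nm) tracked overt cytotoxicity.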

[6] = read-out: Tumor necrosis factor (Homo sapiens) (UniProt P01375); assay: BSK_LPS_TNFa: BioMAP Diversity Plus: LPS Assay for Tumour Necrosis Factor alpha (TNFa) Biomarker Activity (AID 2283085);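 on AC50: TNFa protein level quantified by ELISA in the co-culture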
Outline: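 Human umbilical vein endothelial cells co-cultured with PBMC and stimulated with LPS. TNFa was measured by ELISA 24 h after chemical dosing, fitted bidirectionally relative to DMSO.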

[7] = read-out: Vascular cell adhesion molecule 1 (VCAM1), VCAM1 (gene 7412); assay: BSK_LPS_VCAM1: BioMAP Diversity Plus: LPS Assay for Vascular cell adhesion molecule 1 (VCAM1) Biomarker Activity (AID 2283086)
Outline: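 Human umbilical vein endothelial cells co-cultured with PBMC and stimulated with LPS; VCAM-1 measured by ELISA 24 h after dosing. Bidirectional curve fitting against DMSO baseline; cytotoxicity tracked in parallel by SRB total-protein staining.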

CD38, CD38 (gene 952) = assay: BSK_SAg_CD38: BioMAP Diversity Plus: SAg Assay for CD38 Biomarker Activity (AID 2283087)
Outline: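 Human HUVEC plus PBMC co-culture stimulated with superantigen; CD38 measured by ELISA 24 h after chemical dosing. Fluorescence read-out, bidirectional fit against DMSO; cytotoxicity tracked in parallel by SRB and Alamar Blue.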

CD69, CD69 (gene 969) = assay: BSK_SAg_CD69: BioMAP Diversity Plus: SAg Assay for CD69 Biomarker Activity (AID 2283089);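 on AC50: cell surface CD69 protein quantified by ELISA with fluorescence detection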
Outline: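 ELISA, fluorescence read-out: CD69 on human umbilical vein endothelial cell + PBMC co-culture, 24 h post-dosing. Gain or loss of signal fitted bidirectionally against DMSO baseline.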

CD40, CD40 (gene 958) = assay: BSK_SAg_CD40: BioMAP Diversity Plus: SAg Assay for CD40 Biomarker Activity (AID 2283088)
Outline: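 CD40 is measured by fluorescence ELISA in an endothelial/PBMC primary human co-culture at 24 h post-dose. Fitting is bidirectional, DMSO baseline. Parallel SRB staining (560 nm) flags cytotoxicity.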

Measured: AC50

Tumor necrosis factor (Homo sapiens), sequence (P01375 whole entry, looked up): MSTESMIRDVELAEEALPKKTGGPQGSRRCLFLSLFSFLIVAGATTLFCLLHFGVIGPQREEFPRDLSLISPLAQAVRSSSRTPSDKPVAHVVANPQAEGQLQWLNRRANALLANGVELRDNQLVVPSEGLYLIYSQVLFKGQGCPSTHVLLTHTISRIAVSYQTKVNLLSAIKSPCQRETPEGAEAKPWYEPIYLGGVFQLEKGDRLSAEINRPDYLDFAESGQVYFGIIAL

CC1(C)C(C(=O)OC(C#N)c2cccc(Oc3ccccc3)c2)C1(C)C (stereo unspecified)
active: [3] 6.92 µM | [6] 5.68 µM | CD38, CD38 (gene 952) 12.1 µM | CD69, CD69 (gene 969) 12.2 µM
not listed: CD40, CD40 (gene 958)
inactive: all other assays above

N#Cc1c[nH]cc1-c1cccc2c1OC(F)(F)O2
active: [1] 14.8 µM | [2] 17.9 µM | [4] 26.3 µM | [6] 29.8 µM | [7] 20 µM | CD38, CD38 (gene 952) 29.1 µM | CD40, CD40 (gene 958) 20 µM | CD69, CD69 (gene 969) 24.5 µM
inactive: [3] | [5]

CCCCC(C#N)(Cn1cncn1)c1ccc(Cl)cc1 (stereo unspecified)
not listed: [1] | [3]
inactive: all other assays above

CS(=O)(=O)c1cc(C(F)(F)F)ccc1C(=O)c1cnoc1C1CC1
active: CD38, CD38 (gene 952) 5.57 µM
not listed: [1] | CD40, CD40 (gene 958)
inactive: all other assays above

Cc1c(COC(=O)[C@@H]2[C@H](/C=C(\Cl)C(F)(F)F)C2(C)C)cccc1-c1ccccc1
active: [3] 4.57 µM | [4] 3.53 µM | CD69, CD69 (gene 969) 5.92 µM
not listed: [1] | CD40, CD40 (gene 958)
inactive: all other assays above

CS(=O)(=O)c1ccc(C(=O)C2C(=O)CCCC2=O)c([N+](=O)[O-])c1
not listed: [1] | [3] | CD40, CD40 (gene 958)
inactive: all other assays above

COC(=O)NS(=O)(=O)c1ccc(N)cc1
not listed: [1] | [3] | CD40, CD40 (gene 958)
inactive: all other assays above

CC(C)N1C(=O)c2ccccc2NS1(=O)=O
not listed: [1] | CD40, CD40 (gene 958)
inactive: all other assays above

O=c1n(Cl)c(=O)n(Cl)c(=O)n1Cl
active: [5] 0.966 µM
not listed: [1] | [3]
inactive: all other assays above

CC(C)=CC1C(C(=O)OCc2coc(Cc3ccccc3)c2)C1(C)C (stereo unspecified)
active: CD69, CD69 (gene 969) 11.4 µM
not listed: [1] | [3]
inactive: all other assays above

CCSC(=O)N1CCCCCC1
not listed: [1] | [3] | CD40, CD40 (gene 958)
inactive: all other assays above

OC(c1ccc(Cl)cc1)(c1ccc(Cl)cc1)C(Cl)(Cl)Cl
active: [2] 30.6 µM | [3] 17.5 µM | [4] 29.5 µM | [5] 20 µM | [6] 30.8 µM | [7] 29.3 µM | CD38, CD38 (gene 952) 29.7 µM | CD69, CD69 (gene 969) 30 µM

COC(=O)c1c(C(F)F)nc(C(F)(F)F)c(C2=NCCS2)c1CC(C)C
active: [4] 14.3 µM | [6] 8.66 µM | CD38, CD38 (gene 952) 25.7 µM
inactive: [2] | [5] | [7] | CD69, CD69 (gene 969)

CC(C)C1(C)N=C(c2ncccc2C(=O)O)NC1=O (stereo unspecified)
not listed: [1] | [3]
inactive: all other assays above

CNC(=O)Oc1cccc2ccccc12
active: [4] 20 µM | [7] 9.39 µM
not listed: [1] | [3]
inactive: all other assays above

COc1cc(Cl)c(OC)cc1Cl
not listed: [1] | [3] | CD40, CD40 (gene 958)
inactive: all other assays above

Clc1cccc(C(Cl)(Cl)Cl)n1
not listed: [1] | CD40, CD40 (gene 958)
inactive: all other assays above

C=CCOC(=O)C(C)(C)OC(=O)c1cc(-n2c(=O)cc(C(F)(F)F)n(C)c2=O)ccc1Cl
inactive: [2] | [5] | [6] | [7]
active: [4] 13.9 µM | CD38, CD38 (gene 952) 10.8 µM | CD69, CD69 (gene 969) 6.29 µM

Cc1cnc(C2=NC(C)(C(C)C)C(=O)N2)c(C(=O)O)c1 (stereo unspecified)
not listed: [1] | [3] | CD40, CD40 (gene 958)
inactive: all other assays above

CC(C)Nc1nc(Cl)nc(NC(C)C)n1
active: [6] 7.35 µM
not listed: [1] | [3]
inactive: all other assays above

CCOC(=O)C(C)OC(=O)c1cc(Oc2ccc(C(F)(F)F)cc2Cl)ccc1[N+](=O)[O-] (stereo unspecified)
inactive: [2] | [4] | [5] | [7]
active: [6] 3.73 µM | CD38, CD38 (gene 952) 9.17 µM | CD69, CD69 (gene 969) 12.8 µM

COc1ccc(-c2ccccc2)cc1NNC(=O)OC(C)C
active: [3] 1.84 µM | [6] 4.44 µM
not listed: [1]
inactive: all other assays above

CCC(C)n1c(=O)[nH]c(C)c(Br)c1=O (stereo unspecified)
active: [6] 10.5 µM
not listed: [1] | [3] | CD40, CD40 (gene 958)
inactive: all other assays above

N#Cc1c(Cl)cccc1Cl
not listed: [1] | [3]
inactive: all other assays above

CCNC(=O)NC(=O)C(C#N)=NOC
not listed: [1] | [3] | CD40, CD40 (gene 958)
inactive: all other assays above

CSC(=O)c1c(C(F)F)nc(C(F)(F)F)c(C(=O)SC)c1CC(C)C
active: [4] 20 µM | CD38, CD38 (gene 952) 20.8 µM
not listed: [1] | CD40, CD40 (gene 958)
inactive: all other assays above

COCc1cnc(C2=NC(C)(C(C)C)C(=O)N2)c(C(=O)O)c1 (stereo unspecified)
not listed: [1] | CD40, CD40 (gene 958)
inactive: all other assays above

CC(C)Oc1cccc(NC(=O)c2ccccc2C(F)(F)F)c1
not listed: [1] | [3]
inactive: all other assays above

Cc1ccc(N=CN(C)C=Nc2ccc(C)cc2C)c(C)c1
active: [2] 31.7 µM | [4] 32.6 µM | [5] 32.6 µM | [6] 33.6 µM | [7] 26.6 µM | CD38, CD38 (gene 952) 29.1 µM | CD69, CD69 (gene 969) 31.5 µM

CC(C)NC(=O)N1CC(=O)N(c2cc(Cl)cc(Cl)c2)C1=O
not listed: [1] | [3] | CD40, CD40 (gene 958)
inactive: all other assays above

CN/C(=N\[N+](=O)[O-])NCc1cnc(Cl)s1
not listed: [1] | CD40, CD40 (gene 958)
inactive: all other assays above

O=C(Nc1ccccc1-c1ccc(Cl)cc1)c1cccnc1Cl
not listed: [1] | [3]
inactive: all other assays above

CO/N=C(/C1=NOCCO1)c1ccccc1Oc1ncnc(Oc2ccccc2Cl)c1F
inactive: [5] | [6] | [7]
active: [2] 22.1 µM | [4] 19.2 µM | CD38, CD38 (gene 952) 22.3 µM | CD69, CD69 (gene 969) 9.36 µM

Nc1c(Cl)c(Cl)nc(C(=O)O)c1Cl
not listed: [1] | CD40, CD40 (gene 958)
inactive: all other assays above

CC1(C)CON(Cc2ccccc2Cl)C1=O
not listed: [1]
inactive: all other assays above

CCOP(=O)(OCC)Oc1nc(Cl)c(Cl)cc1Cl
active: [6] 35.9 µM | [7] 16.7 µM | CD38, CD38 (gene 952) 29.6 µM | CD69, CD69 (gene 969) 23.1 µM
inactive: [2] | [3] | [4] | [5]

Nc1c(Cl)c(F)nc(OCC(=O)O)c1Cl
active: [5] 5.36 µM
not listed: [1] | [3]
inactive: all other assays above

CCN(CC)C(=O)C(C)Oc1cccc2ccccc12 (stereo unspecified)
active: [4] 0.274 µM
not listed: [1] | CD40, CD40 (gene 958)
inactive: all other assays above
